# Shown are actives, neighbours in structure and some others; about 1.8% of the full set was active somewhere.
# VHR inh abs: VHR1 phosphatase inhibitors, primary screen, biochemical, absorbance, uHTS; Dual specificity protein phosphatase 3 (Homo sapiens), P51452; recombinant VHR phosphatase, pNPP absorbance; inhibition, % at 13.3 µM; actives 0.52% (n = 290,000); in the data active = inhibition above about 50%
# Target sequence (P51452 whole entry, looked up): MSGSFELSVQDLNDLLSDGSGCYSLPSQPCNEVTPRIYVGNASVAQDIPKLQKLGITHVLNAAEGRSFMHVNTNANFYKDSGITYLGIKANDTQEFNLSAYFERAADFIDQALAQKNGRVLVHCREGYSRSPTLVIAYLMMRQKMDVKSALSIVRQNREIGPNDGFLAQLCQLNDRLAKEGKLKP
# RN4220 kill: growth inhibition of S. aureus RN4220, primary screen, OD600; inhibition, % (concentration not given with the values); actives 0.33% (n = 330,000); 16 h; in the data active = inhibition above about 85%;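 also: plate controls were untreated cells for no effect and reference antibiotic for full effect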
# Sa ugtP lethal: growth inhibition of ugtP-null S. aureus, primary screen, RN4220 ugtP deletion, OD600. 16 h. growth inhibition, % (test concentration not listed). actives 0.54% (n = 330,000); in the data active = growth inhibition above about 68%;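 also: plate controls were untreated wells for no effect and antibiotic for full effect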
# SSB-PriA inh: inhibitors of Klebsiella pneumoniae PriA binding to SSB C-terminal tail, primary screen, biochemical, AlphaScreen | AlphaScreen SSBct-PriA binding, biotinylated peptide | AID 1272365, 2023 | actives 0.6% (n = 430,000) | PriA–SSB C-terminal tail interaction (Klebsiella pneumoniae) | inhibition, % at 33 µM; in the data active = inhibition mostly above about 37%, no sharp cut-off; inactive = mostly below about 20%;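 also: plate controls were negative control peptide for no effect and reference peptide for full effect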
# Mtb hypoxia inh: PubChem AID 1159583 | fluorescence inhibition, % (no concentration beside the values) | M. tuberculosis hypoxia-regulated fluorescent reporter, fluorescence | actives 0.1% (n = 300,000); in the data active = fluorescence inhibition mostly above about 23%, no sharp cut-off; inactive = mostly below about 17%
# PfHsp40 rescue: rescue of yeast from PfHsp40 toxicity, primary screen, S. cerevisiae, ATP luminescence; growth rescue, % at 12.5 µM; actives 0.68% (n = 340,000); S. cerevisiae expressing PfHsp40, growth rescue; in the data active = growth rescue above about 28%, passing the limit was not always enough; inconclusive = no clear call, values can overlap the other calls;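 also: yeast W303a lacking pdr1 and pdr3 grown in galactose medium; growth measured after three days at 30 °C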
# Numbers without * were called inactive; ? = inconclusive; / = no result given.
SMILES,VHR inh abs,RN4220 kill,Sa ugtP lethal,SSB-PriA inh,Mtb hypoxia inh,PfHsp40 rescue
O=C(N/N=C/c1cc(Cl)ccc1O)c1ccccc1Br,30,/,/,/,/,108*
CC(=O)NC(=S)NNC(=O)CCc1ccccc1,-6,8,8,0,7,-1
Oc1ccc(CN2CCCc3ccccc32)c2cccnc12,-2,-4,1,16,/,38*
COCCNC(=S)N1CCC(C(=O)c2ccc(C)cc2)CC1,5,6,8,-13,11,48*
O=C(CN1CCN(c2ccccc2F)CC1)N1CCc2ccccc21,7,3,7,-12,19,0
CCOC(=O)c1csc(NC(=O)c2csc3nc(-c4ccc(F)cc4)cn23)n1,/,/,/,-8,/,/
COc1ccc(-c2ccnc3[nH]n(-c4ccccc4)c(=O)c23)cc1,94,-7,7,3,17,0
Cc1ccn2c(C=NOCc3cccc(F)c3)c(-c3ccc(Cl)cc3)nc2c1,/,-10,-22,-8,/,/
Cn1c(=O)c(C(=O)NCCc2ccc(Cl)cc2)c(O)c2ccccc21,59*,4,7,-41,-4,0
NC(=O)CCn1c2ccccc2c2ccccc21,4,4,4,-2,5,0
CNC(=S)Nc1ccc(C23CC4CC(CC(C4)C2)C3)cc1,30,-6,6,0,17,179*
CC(CCC(=O)O)=NNc1ccc([N+](=O)[O-])cc1[N+](=O)[O-],/,2,-9,13,-1,/
CC(=O)c1ccc(NC(=O)c2onc(C)c2Cl)cc1,-15,-2,2,-5,2,0
CCc1ccc(OCc2n[nH]c(=S)n2C(C)CCCC(C)C)cc1 (stereo unspecified),20,2,-3,-5,-4,57*
CCc1ccc(N(CC(=O)NCc2ccc3c(c2)OCO3)C(=O)c2csnn2)cc1,53*,1,-5,-9,-7,-1
Cc1nnc(SCC(=O)NCc2ccco2)n1-c1ccccc1,11,2,7,-20,0,-2
O=S(=O)(c1cccc(F)c1)N1CCN(c2ncnc3scc(-c4ccc(F)cc4)c23)CC1,/,97*,99*,-7,-4,-1
COc1cccc2sc(Nc3nc(-c4ccccn4)cs3)nc12,12,99*,99*,/,-69,?
CN(C)C(=O)C1CCNCC1,/,/,/,39*,/,/
CS(=O)(=O)N(CC(=O)N1CCCC1)c1ccc(Cl)cc1,-5,5,3,-4,2,-2
CC(=O)Nc1ccc(Nc2nc(-c3ccccn3)cs2)cc1,/,/,/,90*,/,/
CC(=O)Nc1ccc(S(=O)(=O)NCC2CCC(C(=O)NC3CCCCCC3)CC2)cc1 (stereo unspecified),-11,4,-1,2,15,0
Cc1ccc(-c2ccc(=O)n(CCCC(=O)Nc3ccc(Cl)c(Cl)c3)n2)cc1,/,/,/,-2,/,/
O=C(c1cccc2ccccc12)N(Cc1ccoc1)Cc1cccs1,/,/,/,3,/,/
COc1ccccc1N1CCN(Cc2ccc(O)c3ncccc23)CC1,23,7,-2,73*,-6,0
SMILES,VHR inh abs,RN4220 kill,Sa ugtP lethal,SSB-PriA inh,Mtb hypoxia inh,PfHsp40 rescue
COc1ccc(-c2cc(-c3ccc(Cl)cc3)nc(SCC(=O)Nc3nc(-c4ccccc4)ns3)c2C#N)cc1,/,/,/,-20,/,/
Cc1ccc(-c2nc3ccccc3nc2-c2ccccc2)cc1,-8,-2,86*,-46,3,1
CCOC(=O)CSc1nnc(CSc2nc(N)c3c(C)c(C)sc3n2)n1-c1ccccc1,54*,6,-5,4,3,1
O=C(COc1ccc2ccccc2c1)N[C@@H](C(=O)O)c1ccc(O)cc1,24,2,-3,40*,-4,2
C=C1c2cccc(O)c2C(O)=C2C(=O)[C@]3(O)C(O)=C(C(N)=O)C(=O)[C@@H](N(C)C)[C@@H]3[C@@H](O)[C@H]12,21,100*,99*,7,/,10
COc1ccccc1C1C(c2ccc(F)cc2)=NN(c2ccccc2)C1C(=O)N1CCOC1=O (stereo unspecified),/,-2,2,/,0,/
O=C(NCCCn1ccnc1)C(=O)Nc1cccc(Cl)c1,/,/,/,43,/,/
CCc1cc(-c2[nH]ncc2-c2ccc([N+](=O)[O-])cc2)c(O)cc1OC,21,-5,8,18,5,360*
Cc1ccc(-c2cc(-c3ccc(C)cc3)[n+](-c3ccccc3)c(-c3ccc(C)cc3)c2)cc1,/,101*,100*,2,/,229*
O=C1CS/C(=N\N=C2\NC(=O)C(CC(=O)c3ccc(F)cc3)S2)N1 (stereo unspecified),/,/,/,46*,/,/
CCCCCCCCCCOC(=O)Cn1c(COc2ccccc2)[n+](C)c2ccccc21,2,/,/,-13,/,336*
Cc1cc(NC(=O)c2ccccc2C(F)(F)F)n(-c2nc3c(cnn3-c3ccccc3)c(=O)[nH]2)n1,/,/,/,24,/,/
O=C(CS(=O)(=O)c1c[nH]c2ccccc12)Nc1cc(C(F)(F)F)ccc1Cl,/,/,/,10,/,/
CCCc1nnc2c(=O)n(CC(=O)Nc3cccc(C(=O)OCC)c3)c3ccccc3n12,/,/,/,-2,/,/
COc1ccc(Nc2ccc(C(=O)O)cc2[N+](=O)[O-])cc1,26,1,18,-13,5,-2
CCNc1nc(-c2cc(C)n(Cc3ccco3)c2C)cs1,2,1,13,-13,3,0
